Source: PubChem BioAssay
A selection: hits, their analogues and other compounds. The true share with any hit is near 0.54%.
Cathepsin G inh = blocks human cathepsin G enzyme activity. P08311. purified enzyme, AMC-tetrapeptide fluorescence, pooled mixtures. inhibition, % at 5 µM (by protocol). actives 0.2% (n = 62,000);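 active = inhibition above 20% in each of the two mixture wells holding the compound; inactive = inhibition of 20% or less in either well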;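 also: 0% = enzyme control without mixture and 100% = blank lacking enzyme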
CatS block = blocks human cathepsin S protease activity; P25774; recombinant cathepsin S, AMC dipeptide fluorescence, pooled mixtures; inhibition, %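 (tested at 5 µM per compound within 10-compound mixtures)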; actives 0.06% (n = 62,000); in the data active = inhibition above about 32%, passing the limit was not always enough; inconclusive = no clear call, values can overlap the other calls;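 also: 0% = enzyme without compound and 100% = blank without enzyme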
CatB mix inh = human cathepsin B inhibition by mixtures. P07858. Purified cathepsin B, AMC dipeptide fluorescence, compound mixtures. inhibition, %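 (ten-compound pools at 5 µM per compound and 50 µM total)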. actives 0.06% (n = 62,000). AID 488; in the data active = inhibition above about 22%, passing the limit was not always enough; inconclusive = no clear call, values can overlap the other calls;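 also: 0% = enzyme without compound and 100% = no enzyme blank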
CatL inh = inhibitors of human cathepsin L. AID 460. actives 0.17% (n = 58,000). P07711. inhibition, %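 (tested at 10 µM)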. purified cathepsin L, fluorogenic substrate, fluorescence; in the data active = inhibition above about 45%;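 also: 0% = enzyme with no compound and 100% = no enzyme blank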
C1s inh = blocks human complement C1s protease activity | P09871 | purified C1s, fluorogenic AMC substrate, pooled mixtures | mean inhibition % of two 10-compound mixtures (active compounds read high), % at 5 µM (by protocol) | actives 0.16% (n = 62,000) | AID 538;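 active = inhibition above 20% in each of the two 10-compound mixture wells holding the compound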;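 also: 0% = enzyme wells lacking compound mixture and 100% = no-enzyme blank wells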
Target sequence (P09871 16-437 limits assumed): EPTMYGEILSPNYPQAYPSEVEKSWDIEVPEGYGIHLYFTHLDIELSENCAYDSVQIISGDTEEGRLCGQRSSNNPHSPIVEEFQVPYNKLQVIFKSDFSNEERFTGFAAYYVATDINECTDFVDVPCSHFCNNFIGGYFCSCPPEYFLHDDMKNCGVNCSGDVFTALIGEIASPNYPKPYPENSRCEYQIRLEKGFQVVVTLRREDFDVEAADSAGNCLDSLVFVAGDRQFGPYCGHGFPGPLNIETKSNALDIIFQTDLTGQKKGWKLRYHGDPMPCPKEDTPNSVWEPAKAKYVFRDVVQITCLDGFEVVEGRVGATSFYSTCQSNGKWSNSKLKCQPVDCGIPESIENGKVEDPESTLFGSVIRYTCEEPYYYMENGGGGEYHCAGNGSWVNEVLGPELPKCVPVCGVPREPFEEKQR
Target sequence (P09871 438-688 limits assumed): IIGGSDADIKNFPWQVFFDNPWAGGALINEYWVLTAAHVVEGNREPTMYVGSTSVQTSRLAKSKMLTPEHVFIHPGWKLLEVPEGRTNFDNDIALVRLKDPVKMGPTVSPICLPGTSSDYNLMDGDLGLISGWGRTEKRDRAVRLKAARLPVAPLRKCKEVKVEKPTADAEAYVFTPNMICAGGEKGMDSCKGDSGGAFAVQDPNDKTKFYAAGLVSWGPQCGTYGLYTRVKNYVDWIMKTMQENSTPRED
CatB inh = inhibitors of human cathepsin B. P07858. purified cathepsin B, fluorogenic substrate, fluorescence. inhibition, %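 (tested at 10 µM)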. actives 0.1% (n = 63,000); in the data active = inhibition above about 21%;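 also: 0% = enzyme with no compound and 100% = no enzyme blank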
* = called active by the depositor; ? = inconclusive; · = no result given.

SMILES	Cathepsin G inh	CatS block	CatB mix inh	CatL inh	C1s inh	CatB inh
C=CS(=O)(=O)c1ccc(Oc2ccc(S(=O)(=O)C=C)cc2)cc1	0.5	38.6*	5.5	-3.2	6.7	0.3
O=C(c1ccco1)N1CCC(c2ccccc2)C1 (stereo unspecified)	7.3	-0.1	-2.0	23.0	12.1	4.6
CCCOc1ccc(N2C(=O)CC(N3CCN(c4ccccc4OC)CC3)C2=O)cc1 (stereo unspecified)	3.6	19.0	2.2	·	-4.5	-0.6
CCc1ccccc1NC(=O)CSc1nnc([C@@H](N)Cc2ccccc2)o1	9.3	32.9	7.2	·	14.5	3.7
COc1cc(NC(=O)c2cccs2)c(OC)cc1NC(=O)CCn1nnc2ccccc21	15.2	-1.9	4.4	9.6	21.0*	6.2
CC(C)[C@H](NC(=O)OC(C)(C)C)c1nnc(SCC(=O)Nc2ccc(Br)cc2)o1	-5.1	-5.2	3.3	1.7	1.5	3.1
COc1ccc2c(c1)CCc1c(C(=O)NCc3cccnc3)noc1-2	87.2*	?	10.6	-4.8	18.9	-0.5
CC(C)=CCSc1nnc([C@@H](NC(=O)OC(C)(C)C)C(C)C)o1	1.5	17.2	-2.9	3.9	-8.9	0.8
CCOC(=O)c1c(-c2ccc(C)o2)csc1NC(=O)CN1CCN(CC)CC1	13.4	22.4	7.3	0.8	59.1*	-0.4
COc1ccc(-n2c(Cc3cccn3C)nnc2SCC(=O)NCc2ccccc2Cl)cc1	8.0	0.1	0.0	101.4*	-39.5	0.1
CC[C@@H](C)[C@H](NC(=O)OC(C)(C)C)c1nnc(S(=O)(=O)Cc2cc(C)ccc2C)o1	26.8*	8.0	11.0	31.2	4.2	19.3
Cc1ccccc1Cn1nc(C)c(NC(=O)c2noc3c2CCc2ccccc2-3)c1C	72.0*	7.1	-0.1	2.0	5.5	0.8
COc1ccc(C(=O)C(OC(=O)CNC(=O)c2ccco2)c2ccccc2)cc1 (stereo unspecified)	-7.8	-1.8	11.8	67.7*	-12.5	21.3*
Cc1ccccc1CS(=O)(=O)c1nnc([C@H](CC(C)C)NC(=O)OC(C)(C)C)o1	20.5*	-2.7	8.8	15.0	14.6	6.9
COc1cccc(NC(=O)CN2C(=O)COc3ccc(Cl)cc32)c1	10.9	22.7	2.1	3.2	19.1	1.4
CC(C)[C@H](NC(=O)OC(C)(C)C)c1nnc(S(=O)(=O)Cc2c(F)cccc2Cl)o1	37.7*	-3.0	19.1	31.3	13.0	11.0
O=S(=O)(c1cccs1)N1CCCc2ccccc21	-0.4	3.0	-0.9	·	-2.6	2.8
CCOc1ccc(N2C(=O)CC(N3CCN(c4ccccc4F)CC3)C2=O)cc1 (stereo unspecified)	13.2	4.3	1.9	24.5	24.0*	8.2
COc1ccc(-c2nnc(-c3cccs3)o2)cc1OC	-13.4	3.1	1.0	-62.3	-12.2	-0.3
CCOC(=O)Cc1nnc(NC(=O)C(CC)Sc2nnc3c4ccccc4n(C)c3n2)s1 (stereo unspecified)	17.2	13.8	6.0	26.8	22.3*	1.2
COc1ccc(N2CCN(S(=O)(=O)/C=C/c3ccccc3)CC2)cc1	1.2	3.2	6.2	12.3	-27.1	-6.4
Cn1c(C(=O)N2CCCc3ccccc32)cc2sccc21	10.5	20.9	4.6	9.6	5.3	-2.4
N#Cc1c(N2CCCC2)nc(N)c2c(N)nc(N3CCCC3)cc12	-0.8	59.0*	76.8*	18.4	-98.0	45.4*
CC(=O)Nc1ccc(-c2ccccc2)s1	-2.7	-5.3	3.1	·	-6.5	-4.9
CC1CCCC(C)N1C(=O)CSc1nnc(C2CCCCC2)o1 (stereo unspecified)	8.5	5.0	-1.5	1.3	2.9	0.9
SMILES	Cathepsin G inh	CatS block	CatB mix inh	CatL inh	C1s inh	CatB inh
Cc1cc(NC(=O)c2noc3c2CCc2ccccc2-3)no1	95.5*	8.4	1.2	6.0	-12.8	1.0
O=C(NCCCn1ccnc1)c1noc2c1CCc1ccccc1-2	95.0*	10.5	3.2	25.7	17.4	4.7
COc1cc2nc(-c3cccs3)oc(=O)c2cc1OC	22.5*	5.6	6.2	-6.3	11.4	-0.9
CC(C)(C)OC(=O)N[C@@H](Cc1ccccc1)c1nnc(S(=O)(=O)Cc2cccc(F)c2)o1	62.9*	-2.5	2.9	31.2	-7.2	4.3
Cc1ccc(NS(=O)(=O)c2cc(C(=O)N3CCOCC3)ccc2C)cc1C	13.7	5.9	3.1	0.6	20.9*	0.0
COc1ccc(N(C)S(=O)(=O)c2cccc(C(=O)Nc3ccc(-n4cnnn4)cc3)c2)cc1	1.5	12.2	-2.1	31.1	-2.3	-4.2
Cc1[nH]c(=O)[nH]c(=O)c1CSc1nnc([C@@H](NC(=O)OC(C)(C)C)C(C)C)o1	10.2	0.2	-3.9	-2.2	2.8	-0.6
CN1CCN(S(=O)(=O)c2ccc(N3CCN(S(=O)(=O)/C=C/c4ccccc4)CC3)nc2)CC1	-9.4	14.7	2.8	90.5*	2.8	8.7
Cn1cccc1Cc1nnc(SCC(=O)Nc2ccc(F)cc2)n1-c1ccc(F)cc1	1.4	-8.9	-9.9	12.6	-58.7	0.6
CCOC(=O)c1c(-c2ccc(C)o2)csc1NC(=O)CSc1nncs1	9.0	-1.1	-0.7	9.6	12.4	1.8
Cc1ccc(C(=O)Nc2cccc(C(=O)O)c2)cc1S(=O)(=O)N1CCCCC1	1.5	-9.1	-5.3	0.9	-23.9	-3.3
O=C1CC(C(=O)NCc2ccccc2)N=C(N2CCCCC2)N1 (stereo unspecified)	-2.9	5.5	0.4	7.6	2.8	2.6
CCSc1nnc(NC(=O)C(CC)Oc2ccccc2)s1 (stereo unspecified)	-10.2	-5.7	-5.2	3.5	-24.8	2.6
COc1cc2c(C#N)c(N3CCN(c4ccccc4OC)CC3)nc(N)c2c(N)n1	-9.5	0.0	5.3	-224.8	-13.8	0.1
CCOc1ccc(-c2cc3nc(C4CCN(C(=O)OC(C)(C)C)CC4)c(C(=O)O)cn3n2)cc1	10.4	12.1	-0.9	9.9	0.5	2.6
CCc1c(C)nc2ncnn2c1N1CCC(C(=O)Nc2cccc(C(C)=O)c2)CC1	7.9	2.6	-0.3	22.8	-2.0	3.0
CC(=O)Nc1ccc(NC(C)=O)s1	10.5	18.0	5.6	11.8	56.4*	5.3
O=S(=O)(c1ccc(Oc2ccc(S(=O)(=O)N3CCOCC3)cc2)cc1)N1CCOCC1	8.2	-2.6	1.2	11.9	3.5	-2.0
CCOc1ccc(NC2=NC(C(=O)NCc3ccccc3)CC(=O)N2)cc1 (stereo unspecified)	4.3	8.1	-4.1	55.4*	4.1	-6.1
Cn1cccc1Cc1nnc(SCC(=O)NCC2CCCO2)n1-c1ccc(F)cc1 (stereo unspecified)	10.3	23.4	8.2	45.8*	16.0	1.4
Cc1ccc(NS(=O)(=O)c2cc(C(=O)N3CCN(C)CC3)ccc2C)cc1	5.8	-12.7	2.2	-14.3	13.4	0.8
CCN(CC)C(=O)CSc1nnc([C@@H](N)Cc2ccccc2)o1	1.7	1.4	-1.2	82.6*	-5.7	-1.6
